# Measurements as given in PubChem BioAssay (NCI).
# Compounds without any hit were thinned out: in the full panel of roughly 83,000, 20% have a hit.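 Results are percent growth after 48 hours of single-concentration exposure. 100 means growth as in untreated cells, lower positive values show inhibition; negative values down to -100 show cell death.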 Unmarked numbers belong to inactive results. Activity calls are given as the source filed them. How the source made its calls: active means growth percent below 10; inactive means the rest.
# Tests used:
# Assay in all cases: NCI-60 one-dose screen, 48 h (100 = growth as untreated, 0 = no growth, -100 = all killed)
# Details in all cases: 10 µM unless noted
# SK-MEL-2 melanoma = tested on: SK-MEL-2 melanoma
# EKVX NSCLC = tested on: EKVX NSCLC
# SN12C renal = tested on: SN12C renal
# UO-31 renal = tested on: UO-31 renal
# TK-10 renal = tested on: TK-10 renal
# ACHN renal = tested on: ACHN renal
# CAKI-1 renal = tested on: CAKI-1 renal
# A498 renal = tested on: A498 renal
# CCRF-CEM leukemia = tested on: CCRF-CEM leukemia
# SR leukemia = tested on: SR leukemia
# RPMI-8226 leukemia = tested on: RPMI-8226 leukemia
# OVCAR-8 ovarian = tested on: OVCAR-8 ovarian
# OVCAR-5 ovarian = tested on: OVCAR-5 ovarian
# OVCAR-4 ovarian = tested on: OVCAR-4 ovarian
# SK-OV-3 ovarian = tested on: SK-OV-3 ovarian
# IGROV1 ovarian = tested on: IGROV1 ovarian
# OVCAR-3 ovarian = tested on: OVCAR-3 ovarian
# HS 578T breast = tested on: HS 578T breast
# NCI/ADR-RES ovarian = tested on: NCI/ADR-RES ovarian
# MOLT-4 leukemia = tested on: MOLT-4 leukemia
SMILES,growth (SK-MEL-2 melanoma),growth (EKVX NSCLC),growth (SN12C renal),growth (UO-31 renal),growth (TK-10 renal),growth (ACHN renal),growth (CAKI-1 renal),growth (A498 renal),growth (CCRF-CEM leukemia),growth (SR leukemia),growth (RPMI-8226 leukemia),growth (OVCAR-8 ovarian) [%],growth (OVCAR-5 ovarian) [%],growth (OVCAR-4 ovarian),growth (SK-OV-3 ovarian),growth (IGROV1 ovarian),growth (OVCAR-3 ovarian),growth (HS 578T breast),growth (NCI/ADR-RES ovarian),growth (MOLT-4 leukemia)
COc1ccc(OC)c(NC(=O)CCCCCCNC(=O)C(O)(O)C(F)(F)F)c1,10.6%,56%,58.9%,30.3%,12.9%,15.3%,25.2%,38.3%,23.5%,12.9%,20.9%,23.4,26.3,86.7%,6.28% (active),55.2%,40.5%,49.7%,32.8%,–
CC(Nc1c(C#N)cnc2ccc(-c3cncc(O)c3)cc12)c1ccccc1 (stereo unspecified),-43.6% (active),-13.6% (active),-5.67% (active),-9.46% (active),-13.2% (active),3.13% (active),7.08% (active),45%,10.6%,6.19% (active),11.3%,13,25.6,-17.5% (active),-3.84% (active),-20.3% (active),7.92% (active),-18.3% (active),12.4%,–
Oc1ccc(-c2nc3ccc(/C(=N\N=C\c4ccc(Cl)cc4)c4ccccc4)cc3[nH]2)cc1,90.6%,98.9%,83.5%,63.5%,105%,86.8%,76.1%,65.7%,21.6%,62.1%,33.9%,82.9,97.1,58.1%,106%,89.9%,–,98.3%,93%,–
Cc1cccc(N2CCN(C3=C(Cl)C(=O)c4ncccc4C3=O)CC2)c1,99.9%,104%,75.1%,18.3%,117%,-32.9% (active),52%,103%,4.71% (active),3.39% (active),46.8%,80.6,111,67%,92.9%,73.1%,–,70.6%,78.7%,–
C#C[C@]1(O)CC[C@H]2[C@@H]3CC=C4c5sc(N6CCN(C)CC6)nc5CC[C@]4(C)[C@H]3CC[C@@]21C,36.8%,68.5%,76.6%,77.2%,100%,47.2%,54.2%,86%,-8.52% (active),4.08% (active),-13.3% (active),74.2,69.5,75.6%,54%,63.2%,–,59.8%,36.8%,1.27% (active)
CC(C)[C@H]1c2[nH]c3ccccc3c2C[C@H]2C(=O)N(CCCCCCC(=O)NO)CC(=O)N12,86.8%,93%,90.2%,83.2%,72%,98.2%,86.2%,90%,27.8%,33.6%,58.6%,60.8,81.5,99.9%,95%,92.9%,–,74.2%,95.3%,34.6%
C#Cc1nc(C(=O)NCCCCCCC(=O)NO)cs1,8.08% (active),53.5%,36.7%,-91.3% (active),-14.2% (active),-86.5% (active),-80.2% (active),-95.1% (active),-41.4% (active),0.171% (active),-10.1% (active),15.8,10.2,25.8%,29.2%,-72.6% (active),–,-3.14% (active),2.01% (active),-26.1% (active)
Cc1cc(Br)ccc1-n1cc(C#N)c(N)c1C(=O)c1ccc(Br)cc1,108%,97.8%,110%,80.1%,87%,97.2%,91.6%,114%,96.6%,89.4%,106%,106,114,114%,109%,110%,115%,106%,103%,–
CCCCSC1=C(Cl)CN(c2ccc(Cl)cc2)C1=O,103%,101%,104%,91.1%,140%,104%,93.9%,101%,89.9%,34.3%,31.7%,99.1,104,104%,110%,109%,–,107%,103%,86.2%
Cc1ccc(-c2cc3nc(C(Cl)Cl)nc(-c4ccc(S(=O)(=O)N(C)C)cc4)n3n2)cc1,113%,103%,50.7%,92.1%,107%,83.2%,82.2%,101%,69.3%,68.7%,86.9%,65.5,106,94.3%,101%,95%,108%,105%,78.8%,–
Cc1ccc(N2CCN(C3=C(Cl)C(=O)c4ncccc4C3=O)CC2)cc1,94.4%,97%,27.8%,32%,133%,1.41% (active),44.3%,111%,5.41% (active),4.58% (active),11.8%,67.9,110,48.3%,112%,58.6%,–,79.7%,55.8%,13.9%
Cc1ccc(S(=O)(=O)c2nc(-c3ccc(F)cc3)oc2S(C)(=O)=O)cc1,86.3%,91.8%,67.4%,54.1%,93.1%,-91.8% (active),41.8%,102%,-14.8% (active),8.12% (active),31.7%,86.9,95.2,92.1%,100%,45.2%,–,90.6%,92%,–
Cn1cc(C2=C(c3coc4cc(Br)ccc34)C(=O)NC2=O)c2ccccc21,96.5%,67%,95.7%,52.5%,101%,88.2%,50.5%,79.8%,62.5%,29.5%,98.9%,87.2,113,100%,53.5%,64.7%,72.7%,52.8%,59.2%,–
O=C(O)CC1CCN(c2ccc3nnc(Cl)n3n2)CC1,106%,99.1%,98.4%,81.5%,102%,98.6%,95.8%,90.2%,111%,110%,111%,104,97.3,108%,96.2%,102%,–,102%,98.6%,109%
COc1ccc(-c2nc(C#N)c(N3CCC(S(=O)(=O)N4CCOCC4)CC3)o2)cc1,102%,105%,99.5%,89.1%,131%,97.8%,92.9%,100%,101%,83.8%,101%,106,97.1,97.8%,107%,93%,–,102%,97.2%,–
